Data taken from PubChem BioAssay (NCI).
The panel holds about 83,000 compounds, 20% with a hit somewhere; the sample as a whole holds those more often.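 How to read the values: 0–100, growth inhibition (40 = 60% inhibited); 0, no net growth; -100 to 0, cell death (-40 = 40% of starting cells died; -100 = all dead).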 A number with no mark means an inactive call. The source made the active and inactive calls. How the source made its calls: active means growth percent below 10; inactive means the rest.

Tests used:
Assay in all cases: NCI-60 one-dose screen, 48 h (100 = growth as untreated, 0 = no growth, -100 = all killed)
Conditions in all cases: 10 µM unless noted
T-47D breast = system: T-47D breast
BT-549 breast = system: BT-549 breast
MDA-MB-435 melanoma = system: MDA-MB-435 melanoma
SW-620 colon = system: SW-620 colon
MCF7 breast = system: MCF7 breast
HCT-116 colon = system: HCT-116 colon
HCC-2998 colon = system: HCC-2998 colon
KM12 colon = system: KM12 colon

SMILES	growth (T-47D breast)	growth (BT-549 breast)	growth (MDA-MB-435 melanoma)	growth (SW-620 colon)	growth (MCF7 breast)	growth (HCT-116 colon)	growth (HCC-2998 colon)	growth (KM12 colon)
CNc1ccc(Nc2ccc(S(=O)(=O)O)cc2)c2c1C(=O)c1ccccc1C2=O	110%	99.5%	95%	112%	97%	109%	112%	108%
CN(CCC#N)c1ccc(/C=C(\C#N)c2cccc(C(F)(F)F)c2)cc1	56.7%	60.1%	1.34% (active)	40.4%	34.2%	57.6%	78.5%	38.5%
COc1cc(OC)c2c(=O)cc(-c3ccccc3)oc2c1	91.2%	109%	95.8%	89.7%	102%	88.9%	97%	106%
CCCC(=O)NNc1[nH]c(-c2cc(OC)c(OC)c(OC)c2)cc1C(=O)OCC	82.1%	100%	101%	109%	117%	93%	95.3%	125%
COc1ccccc1Nc1nnc(COc2ccc(CNC(=O)CCCC/C=C/C(C)C)cc2OC)o1	76.1%	85.6%	103%	105%	87.1%	86.8%	105%	95.5%
Cc1ccc(CC(=O)O)c(C)c1	97.1%	119%	108%	102%	95.7%	107%	89.8%	105%
CCCNC(=O)Oc1ccc(/C(=C(/C)Cc2ccc(OC)cc2)c2ccc(OCCN3CCCCC3)cc2)cc1	45.4%	92.9%	92.5%	90.4%	31.8%	73%	84.6%	94%
Cc1ccc(NCc2cn(-c3ccc(C(=O)O)cc3)nc2-c2ccc(C(=O)O)cc2)cc1	98.6%	108%	107%	110%	93.6%	100%	101%	93.9%
C=C(NC(=O)[C@H](C(C)C)N(C)c1cccc2[nH]ccc12)C(=O)OC	95.4%	95.3%	102%	110%	99.6%	94.1%	113%	109%
Brc1c(-c2ccncc2)nc2n1CCS2	100%	105%	94%	105%	110%	85%	116%	116%
CCOC(=O)/C(C#N)=C(/CC)OCC	100%	95.2%	105%	102%	94.9%	92%	113%	97.7%
CCCCCCCCC1OC1CCCCCCCC(=O)O (configuration not stated)	99%	128%	107%	108%	101%	101%	107%	104%
c1cc(C2CCCCC2)ccc1OCCCCCCN1CCNCC1	22.8%	83%	42.1%	-37.7% (active)	-31.3% (active)	-61.7% (active)	12.9%	6.42% (active)
Oc1ccc(N=Nc2ccc(N=Nc3ccccc3)cc2)cc1	16.4%	49%	19.6%	44.7%	22.8%	33.3%	17.2%	27.8%
CC[N+](C)(C)N	103%	105%	109%	105%	91.7%	99%	113%	107%
O=C(Nc1ccccc1)Nc1ccc(Nc2ncnc3sc4c(c23)CCCC4)cc1	101%	109%	112%	106%	96.2%	115%	95.4%	102%
CC1(c2ccc(Br)cc2)NC(=O)NC1=O (configuration not stated)	82.2%	90.4%	113%	106%	101%	99.5%	106%	101%
Nc1nc2c(c3cnccc13)C(c1cccc(Cl)c1)Cc1cnccc1-2 (configuration not stated)	47.9%	-12% (active)	-22.9% (active)	24.2%	11.1%	6.83% (active)	41.7%	13.7%
CSCc1ncc(-c2ccc(C(F)(F)F)cc2)c(NC2CCCCCC2)n1	53.5% [25 µM]	82.1% [25 µM]	78.7% [25 µM]	53.1% [25 µM]	68% [25 µM]	38.1% [25 µM]	89.9% [25 µM]	52.1% [25 µM]
O=C(O)c1ccc(Br)nc1	99.1%	106%	103%	97.1%	93.8%	98%	104%	107%
O=C(/C=C\c1ccccc1Cl)c1ccccc1	91.6%	92%	90.5%	82.5%	46.8%	53.9%	94.6%	66%
O=C(CN1CCN(c2cccc(Cl)c2)CC1)N1CCN(c2nnc(-c3ccc(Cl)cc3)c(-c3ccc(Cl)cc3)n2)CC1	50.1%	87.8%	72.3%	76.7%	55.4%	53.5%	83.6%	57.6%
Cn1c2ccccc2c2ccccc21	90%	106%	103%	106%	106%	107%	110%	101%
O=C(CCl)NC1c2ccccc2Oc2ccccc21	65.9%	55.2%	62.7%	57.1%	45.8%	45.9%	111%	82.6%
Cc1ccc(C(=O)C(Br)C(Br)c2ccccc2)cc1 (configuration not stated)	71.5%	104%	99.8%	27.8%	25.7%	-65.7% (active)	116%	99.1%
CCn1cnc(C[C@H](NC(=O)[C@@H](NC(=O)Nc2cc(C(F)(F)F)cc(C(F)(F)F)c2)C(C)C)C(=O)OC)c1	-77.8% [100 µM] (active)	-97.6% [100 µM] (active)	-87.1% [100 µM] (active)	-44.1% [100 µM] (active)	-55.7% [100 µM] (active)	-88.1% [100 µM] (active)	-86.3% [100 µM] (active)	-81.9% [100 µM] (active)
NC(N)=Nc1ccc(/C=C2\C=Cc3ccccc32)cc1	50.6%	81.5%	21.6%	33.5%	25%	47.5%	62.6%	15.2%

SMILES	growth (T-47D breast)	growth (BT-549 breast)	growth (MDA-MB-435 melanoma)	growth (SW-620 colon)	growth (MCF7 breast)	growth (HCT-116 colon)	growth (HCC-2998 colon)	growth (KM12 colon)
COc1ccc(/C=C(/C(=O)N2CCN(c3ccc(C)cc3)CC2)c2cc(OC)c(OC)c(OC)c2)cc1N	97.2%	16.6%	-43.8% (active)	27.1%	12%	3.55% (active)	31.8%	3.83% (active)
CCCC(=O)Nc1ccccc1C(=O)O	117%	113%	101%	105%	90.7%	103%	97.9%	90.5%
CCOC(=O)C(C)C(C)(O)c1ccccc1 (configuration not stated)	97.3%	105%	102%	114%	93.6%	97.1%	84.4%	97.7%
Nc1ccc(S(=O)(=O)Nc2cc(F)cc(F)c2)cc1	105%	88.1%	102%	91.6%	108%	109%	106%	107%
CCCCCCC(C)N(CC(C)(C)O)C(=O)c1ccc([N+](=O)[O-])cc1 (configuration not stated)	88.2%	99%	104%	95.8%	97.6%	91.3%	115%	103%
C[C@H]1C[C@@H](n2cnc3c(N)nccc32)[C@H](O)[C@@H]1O	102%	93.7%	113%	87.2%	90.1%	86.8%	101%	80.8%
CCCC(C)c1cc(Cc2cc(Cl)cc(Cl)c2O)c(O)c(Cc2cc(Cl)cc(Cl)c2O)c1 (configuration not stated)	6.27% (active)	-14.9% (active)	7.24% (active)	12.9%	4.88% (active)	4.58% (active)	8.08% (active)	9.12% (active)
CC(=O)OC1CC2C3CCC4C[C@@H](NC(=O)C=C(C)C)CC[C@]4(C)C3CC[C@]2(C)[C@H]1C(C)N(C)C (some centres not stated)	-22.3% (active)	22.5%	-45.4% (active)	-72.5% (active)	1.95% (active)	-70.4% (active)	-51.9% (active)	1.6% (active)
C=CCN(C)C	117%	101%	97.1%	105%	101%	105%	110%	108%
Nc1nc2c(c3ncncc13)C(c1cccc(C(F)(F)F)c1)Cc1ncncc1-2 (configuration not stated)	37.9%	30.1%	-24.7% (active)	28.9%	19.2%	18.5%	64.3%	28.9%
Br/C(=N\Nc1nn[nH]n1)c1ccccc1	101%	99%	111%	102%	95.3%	104%	118%	114%
CCOC(=O)C1=C(c2ccccc2)NC(=O)NC1CN1C(=O)c2ccccc2C1=O (configuration not stated)	99%	129%	114%	107%	98.3%	99.6%	62.9%	113%
CC(=O)N1N=C(c2ccc(Cl)cc2)CC1c1cn(-c2ccccc2)nc1-c1ccc([N+](=O)[O-])cc1 (configuration not stated)	86.9%	89.7%	98.1%	99%	95.9%	97.1%	231%	101%
CC(C)(CNC1CCCCC1)OC(=O)c1ccccc1	104%	99.7%	107%	110%	107%	103%	111%	102%
Cc1c(O)c(N=Nc2ccc(C(=O)O)c(O)c2)c2ccccc2c1O	112%	89.3%	106%	84.8%	101%	98.1%	118%	98.3%
CCCCCCCCCCCCCCCCCC1=NCCN1CCNC(C)=O	85.8%	99.1%	103%	107%	79.2%	69.1%	92.3%	73.4%
CCCCCCCCCCCCOC(=O)/C=C\C(=O)NC(N)=O	80.3%	67.7%	84.7%	91.2%	64.3%	68.2%	110%	95.4%
O=C(N/N=C\c1ccc(Cl)cc1)C(=O)N/N=C\c1ccc(Cl)cc1	99.2%	95.4%	108%	113%	96.5%	106%	110%	106%
CC(=O)NCCN	97.5%	102%	107%	107%	104%	102%	97.4%	113%
COc1ccc(-c2nc(SCC(C)C)nc(Nc3ccc(C)cc3)c2C#N)cc1	32.4%	85.8%	86.7%	54.4%	70.3%	33.5%	92.5%	80.8%
CC1=C(C)C[C@]2(C(=O)O[C@H]3CCCC[C@@H]32)[S@](=O)C1	105%	91.6%	103%	110%	95%	108%	95%	101%
CCOC(=O)C1=C(C(F)(F)F)NC(=O)NC1CN1C(=O)c2ccccc2C1=O (configuration not stated)	111%	108%	108%	105%	108%	112%	101%	115%
NNC(=O)CNc1ccc2ccccc2c1	108%	93.4%	111%	99.8%	102%	107%	140%	97.2%
CCCCCCCCCC(C)NC(=O)CCl (configuration not stated)	82.6%	88.8%	96.3%	103%	86.2%	95.7%	103%	101%
FC(F)(F)c1cccc(-c2[nH]ncc2-c2nnnn2-c2ccccc2)c1	44.9%	42.8%	-7.25% (active)	16.5%	24.1%	20.7%	31.1%	23.9%
O=C(O)CS(=O)c1ccc(Cl)cc1 (configuration not stated)	101%	99.8%	102%	106%	101%	97.6%	97.1%	103%
O=c1[nH]c(=S)[nH]c(O)c1/C=C1\C=Nc2ccccc21	98.4%	76.9%	47.3%	36.2%	62.2%	39.5%	99.6%	47.7%
